Inconclusive results are not listed. A call without a number means that no potency is given here. Activity calls are given as the source filed them. Unless noted, the call rests on the fitted dose curve; in most records, active means well fitted curve in the direction sought with a large enough effect in the repeat runs; inconclusive means weak or mixed curves; inactive means no such curve, though single readings can be large; an effect the other way counts as inactive or inconclusive.
Legend:
[1] = biological target: Cytochrome P450 2D6 (Homo sapiens) (UniProt P10635); assay: Cytochrome P450 family 2 subfamily D member 6 (CYP2D6) small molecule antagonists: luciferase biochemical (cell-free) qHTS assay (AID 1645840); conditions: P450-Glo CYP2D6 enzyme, luciferin luminescence, 1 h; series mostly up to 57.4 µM; further: nearly all actives have a fitted effect of over 55% in size; further: potency means the concentration at half of the fitted maximal effect
Summary of the method: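 P450-Glo luminescent screen: recombinant CYP2D6 enzyme–proluciferin substrate mix preincubated with compound 10 min at room temperature, then NADPH regeneration added for 1 h at room temperature. Detection reagent added for 20 min; luciferin light read as relative luminescence units.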

[2] = biological target: Cytochrome P450 3A4 (Homo sapiens) (UniProt P08684); assay: Cytochrome P450 family 3 subfamily A member 4 (CYP3A4) small molecule antagonists: luciferase qHTS assay (AID 1645841); conditions: P450-Glo CYP3A4 enzyme assay, luciferin luminescence; series mostly up to 57.4 µM; further: nearly all actives have a fitted effect of over 45% in size
Summary of the method: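 P450-Glo CYP3A4 enzyme with proluciferin substrate was preincubated with DMSO-dissolved compounds for 10 min at room temperature. NADPH regeneration solution started a 1 h reaction. Detection reagent stopped it, and luminescence was read after 20 min.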

[3] = biological target: Cytochrome P450 2C9 (Homo sapiens) (UniProt P11712); assay: Cytochrome P450 family 2 subfamily C member 9 (CYP2C9) small molecule antagonists: luciferase biochemical (cell-free) qHTS assay (AID 1645842); conditions: P450-Glo CYP2C9 enzyme assay, luciferin luminescence; series mostly up to 57.4 µM; further: nearly all actives have a fitted effect of over 55% in size; further: potency means the concentration at half of the fitted maximal effect
Summary of the method: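 Luminescence, after 20 min with luciferin detection reagent, reflected CYP2C9 turnover during a 1 h NADPH-driven reaction at 37C. Enzyme-substrate mix contained 0.4% bovine serum albumin and was preincubated with compound 10 min at room temperature.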

[4] = Primary qHTS for inhibitors of nuclear receptor binding SET domain protein 2 (NSD2) in an isogenic RCH-ACV NSD2 p.E1099K mutant (9B) (AID 1645876; active means well fitted curve in the direction sought with a large enough effect; an effect the other way counts as inactive or inconclusive; further: nearly all actives have a fitted effect of over 70% in size); conditions: RCH-ACV NSD2 E1099K (9B) viability, CellTiter-Glo, 72 h; series mostly up to 44.9 µM
[5] = Primary qHTS for inhibitors of nuclear receptor binding SET domain protein 2 (NSD2) in an RCH-ACV wild type WT cells (2C) (AID 1645877; active means well fitted curve in the direction sought with a large enough effect; an effect the other way counts as inactive or inconclusive; further: nearly all actives have a fitted effect of over 70% in size); conditions: RCH-ACV (leukaemia line) NSD2 WT (2C) viability, CellTiter-Glo, 72 h; series mostly up to 44.9 µM
[6] = biological target: N-terminal Xaa-Pro-Lys N-methyltransferase 1 (Homo sapiens) (UniProt Q9BV86); assay: Confirmatory qHTS for Inhibitors of N-terminal methyltransferase 1 (NTMT1): MTaseGlo Assay (AID 1645874; active means well fitted curve in the direction sought with a large enough effect; an effect the other way counts as inactive or inconclusive; further: potency means the concentration at half of the fitted maximal effect; nearly all actives have a fitted effect of over 65% in size); conditions: NTMT1 enzyme, MTase-Glo SAH luminescence; series mostly up to 51.5 µM
Summary of the method: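 Preincubation of NTMT1 (125 nM) plus SAM (100 uM) with test compounds lasted 15 min; methylation of 1 uM SPKRIA then proceeded 30 min in the dark at room temperature. Luciferase signal reported SAH produced.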

Sequence of Cytochrome P450 2D6 (Homo sapiens) (P10635 whole entry, looked up): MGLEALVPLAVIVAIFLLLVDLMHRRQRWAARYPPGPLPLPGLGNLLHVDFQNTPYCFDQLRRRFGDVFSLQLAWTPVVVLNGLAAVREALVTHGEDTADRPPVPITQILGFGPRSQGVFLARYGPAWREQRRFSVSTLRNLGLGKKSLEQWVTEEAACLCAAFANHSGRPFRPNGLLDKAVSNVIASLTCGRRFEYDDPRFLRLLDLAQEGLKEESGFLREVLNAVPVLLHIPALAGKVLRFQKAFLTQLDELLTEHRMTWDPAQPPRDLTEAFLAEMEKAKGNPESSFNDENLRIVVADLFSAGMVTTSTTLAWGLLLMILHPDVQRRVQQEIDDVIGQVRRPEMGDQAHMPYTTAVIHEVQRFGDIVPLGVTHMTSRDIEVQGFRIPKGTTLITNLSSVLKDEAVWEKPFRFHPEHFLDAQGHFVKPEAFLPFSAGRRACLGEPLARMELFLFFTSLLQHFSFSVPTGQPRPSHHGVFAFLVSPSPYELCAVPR
Sequence of Cytochrome P450 2C9 (Homo sapiens) (P11712 whole entry, looked up): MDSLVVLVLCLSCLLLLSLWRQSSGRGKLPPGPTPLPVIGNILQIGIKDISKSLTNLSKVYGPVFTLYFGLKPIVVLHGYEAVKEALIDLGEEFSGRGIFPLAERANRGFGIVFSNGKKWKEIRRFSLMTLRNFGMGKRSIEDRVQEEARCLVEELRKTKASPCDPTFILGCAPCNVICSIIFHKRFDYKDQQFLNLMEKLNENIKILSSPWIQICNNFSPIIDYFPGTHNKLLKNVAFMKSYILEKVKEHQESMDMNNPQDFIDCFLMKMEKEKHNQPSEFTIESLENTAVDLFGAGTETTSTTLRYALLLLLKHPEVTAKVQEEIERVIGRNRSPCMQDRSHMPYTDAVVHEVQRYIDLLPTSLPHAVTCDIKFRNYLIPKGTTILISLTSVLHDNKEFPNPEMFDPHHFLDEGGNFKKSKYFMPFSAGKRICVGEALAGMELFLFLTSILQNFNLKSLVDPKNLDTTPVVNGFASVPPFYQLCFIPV
Sequence of N-terminal Xaa-Pro-Lys N-methyltransferase 1 (Homo sapiens) (Q9BV86 whole entry, looked up): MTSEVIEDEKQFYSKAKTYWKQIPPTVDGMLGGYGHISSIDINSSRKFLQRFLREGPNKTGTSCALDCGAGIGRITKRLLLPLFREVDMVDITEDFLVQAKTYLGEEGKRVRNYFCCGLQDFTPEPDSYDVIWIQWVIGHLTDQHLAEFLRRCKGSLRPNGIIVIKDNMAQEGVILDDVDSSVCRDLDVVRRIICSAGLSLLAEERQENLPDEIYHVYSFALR
Sequence of Cytochrome P450 3A4 (Homo sapiens) (P08684 whole entry, looked up): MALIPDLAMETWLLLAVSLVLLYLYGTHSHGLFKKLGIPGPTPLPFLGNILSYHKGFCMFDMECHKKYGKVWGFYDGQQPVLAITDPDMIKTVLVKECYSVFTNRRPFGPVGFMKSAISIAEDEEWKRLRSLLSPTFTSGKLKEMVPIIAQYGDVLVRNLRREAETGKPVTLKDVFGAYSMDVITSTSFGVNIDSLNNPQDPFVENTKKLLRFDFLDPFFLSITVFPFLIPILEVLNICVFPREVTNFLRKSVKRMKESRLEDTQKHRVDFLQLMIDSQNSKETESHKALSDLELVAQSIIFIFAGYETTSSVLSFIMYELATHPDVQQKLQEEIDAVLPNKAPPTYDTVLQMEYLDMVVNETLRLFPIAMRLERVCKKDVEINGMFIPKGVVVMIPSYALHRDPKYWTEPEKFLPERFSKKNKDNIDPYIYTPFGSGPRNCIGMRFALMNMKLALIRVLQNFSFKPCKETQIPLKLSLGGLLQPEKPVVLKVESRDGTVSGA

CN(C)C(=O)CNC(=O)Cc1ccccc1
Potency [1]: inactive
Potency [2]: inactive
Potency [3]: inactive
Potency [4]: inactive
Potency [5]: inactive

Cc1ccc(CCn2c3c(c4cc(Cl)ccc42)CN(C)CC3)cn1
Potency [1]: 2.19 µM (active)
Potency [3]: inactive

CO/N=C(/C(=O)N[C@@H]1C(=O)N2C(C(=O)OCOC(=O)C(C)(C)C)=C(C)CS[C@H]12)c1csc(N)n1
Potency [1]: inactive
Potency [3]: 17.4 µM (active)

c1ccc(C(O[C@H]2CCCN(CCc3ccc4c(c3)OCO4)C2)c2ccccc2)cc1
Potency [1]: 0.0123 µM (active)
Potency [3]: 24.5 µM (active)

CN1CCC(N(Cc2cccs2)c2ccccc2)CC1
Potency [1]: 0.49 µM (active)
Potency [3]: inactive

CC[N+]1(CC)CCC(=C(c2ccccc2)c2ccccc2)C1C (stereo unspecified)
Potency [1]: 1.74 µM (active)
Potency [3]: inactive

CO[C@@H]1[C@@H](O[C@@H]2O[C@H](C)[C@@H](O[C@H]3C[C@@](C)(O)[C@@H](O)[C@H](C)O3)[C@H](N(C)C)[C@H]2O)[C@@H](CC=O)C[C@@H](C)[C@@H](O[C@@H]2CC[C@H](N(C)C)[C@@H](C)O2)/C=C/C=C/C[C@@H](C)OC(=O)C[C@H]1OC(C)=O
Potency [1]: inactive
Potency [3]: inactive

O=C1OC2(c3ccccc31)c1cc(I)c(O)c(I)c1Oc1c2cc(I)c(O)c1I
Potency [1]: 17.4 µM (active)
Potency [3]: 19.5 µM (active)
Potency [6]: 1.9 µM (active)

CCOC(=O)OCC/C(SC(=O)OCC)=C(\C)N(C=O)Cc1cnc(C)nc1N
Potency [1]: 2.16 µM (active)
Potency [3]: inactive

COc1cc(OC)nc(O[C@H](C(=O)O)C(OC)(c2ccccc2)c2ccccc2)n1
Potency [1]: inactive
Potency [3]: inactive

COc1ccc2nc(SCc3ncc(C)c(OC)c3C)[nH]c2c1
Potency [1]: 12.3 µM (active)
Potency [3]: inactive

From PubChem BioAssay (NCATS)
